Bioassay records from PubChem BioAssay.
JMJD2A Tudor – JMJD2A Tudor domain (human) inhibition. AID 504339. actives 4.4% (n = 390,000). AlphaScreen JMJD2A-Tudor / H3K4me3 peptide binding. O75164. Potency, µM (titrated, usually from 114 µM), inactives show top-dose activity change, negative = inhibition, most hits filed as inhibitors; also: potency is read from the fitted curve at half-maximal effect; % is scaled to controls: 0 for no effect and ±100 for the full control effect; nearly all actives have a fitted effect of over 50% in size
CtBP-E1A inh – inhibitors of CtBP/E1A interaction; AlphaScreen GST-E1A/His-CtBP binding, 1536-well; hits give low values; activity change, % (test concentration not listed); actives 0.49% (n = 340,000); in the data active = activity change below about -65%; inconclusive = mostly about -30% to -63%; also: % is scaled to controls: 0 for no effect and ±100 for the full control effect
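Protein mix (5X: 125 nM each GST-E1A, His-CtBP) was incubated with pinned compound 2 h at 37 deg C in dark, in 50 mM Tris pH 8.0 buffer with 300 mM NaCl. Glutathione donor and nickel acceptor beads followed; AlphaScreen signal read after 1 h.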
HP1b chromo inh – blocks HP1-beta chromodomain binding to methylated histone tails | AlphaScreen HP1-beta / biotin-H3K9me3 peptide binding | Potency, µM (titrated, usually from 114 µM), without a hit: at the highest dose activity change, negative = inhibition, usual class: inhibitors | actives 0.56% (n = 390,000) | AID 540317; also: potency is read from the fitted curve at half-maximal effect; nearly all actives have a fitted effect of over 70% in size
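AlphaScreen: HP1-beta (50 nM) preformed 30 min with biotin-H3(1-18)K9me3 peptide (50 nM) in PBS pH 7.4, 0.01% Tween-20. Compound added for 30 min at RT, then streptavidin donor/nickel chelate acceptor beads (10 ug/mL) for 30 min.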
Six1-Eya2 blk – Six1/Eya2 interaction inhibition | AlphaScreen GST-Six1/His-Eya2 binding, biochemical; hits give low values | activity change, % (concentration not given with the values) | actives 0.56% (n = 360,000) | AID 651725; in the data active = activity change below about -65%; inconclusive = mostly about -30% to -63%; also: % is scaled to controls: 0 for no effect and ±100 for the full control effect
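Six1/Eya2 binding was read as AlphaScreen signal after compounds were pinned into GST-Six1 plus His-tagged Eya2 (5X stock 250/500 nM) in pH 8.0 Tris/NaCl/TCEP buffer, beads added, then incubated 1 h, 37 C, dark.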
BAZ2B block – inhibitors of human BAZ2B bromodomain | Potency, µM (doses to about 114 µM), inactives show at the highest dose activity change, negative = inhibition, hits mostly inhibitors | Q9UIF8 | AID 504333 | AlphaScreen BAZ2B-H3K14Ac peptide displacement | actives 4.4% (n = 360,000); also: potency is read from the fitted curve at half-maximal effect; % is scaled to controls: 0 for no effect and ±100 for the full control effect; nearly all actives have a fitted effect of over 60% in size
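BAZ2B 50 nM plus b-H3(5-23)K14Ac 50 nM, PBS pH 7.4/0.01% Tween-20, 30 min RT; compound added (max 110 uM), 30 min RT; streptavidin donor/Ni-chelate acceptor beads 10 ug/mL final, 20 min dark; AlphaScreen read.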
TDP1 block – TDP1 (human) enzyme inhibition. Q9NUW8. recombinant TDP1, AlphaScreen DNA substrate cleavage. Potency, µM (titrated, usually from 130 µM), for the others: at the highest dose activity change, negative = inhibition, usual class: inhibitors. actives 0.28% (n = 350,000). AID 485290; also: potency is read from the fitted curve at half-maximal effect; % is scaled to controls: 0 for no effect and ±100 for the full control effect; nearly all actives have a fitted effect of over 40% in size
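Here, a 5' biotin and 3' phosphotyrosine-FITC DNA oligonucleotide reports Tdp1 activity: intact substrate bridges AlphaScreen beads, while cleavage leaves a 3' phosphate and drops signal. All incubations at room temperature.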
* = called active by the depositor; ? = inconclusive; · = no result given; ! = not active in a repeat; [ ] = another dose, or the depositor's remark. A selection: hits, their analogues and other compounds. The true share with any hit is near 5.3%. Unless noted, calls follow the shape of the dose curve; as a rule, active = well fitted inhibition curve with a large enough effect; inconclusive = small, poorly fitted or top-dose-only effect; inactive = no such curve, though single readings can be large or run the other way.

SMILES | JMJD2A Tudor | CtBP-E1A inh | HP1b chromo inh | Six1-Eya2 blk | BAZ2B block | TDP1 block
COc1ccc(NC(=O)C(Cc2ccccc2)NS(=O)(=O)c2ccc3c(c2)CCN3C(C)=O)cc1 (stereo not drawn) | -8% | · | 29% | · | · | 5%
COc1ccc2[nH]c3c(NCCC4=CCCCC4)ncnc3c2c1 | 50µM* | 0 | -21% | -21 | 28µM* | 6%
Cc1cc(-c2n[nH]c(=S)n2Cc2ccco2)nn1C | 6.3µM* | -4 | 11% | 3 | -33% | -1%
NCc1cc2c3c(c1)CCCN3CCC2 | -11% | ? | -1% | -13 | 50µM* | ·
Cc1ccn2c(Nc3ccccc3C)c(-c3ccccn3)nc2c1 | 45µM*! | -93* | ? | -82* | 22µM* | 12%
FC(F)(F)c1cnc(Nc2ccc(N3CCOCC3)cc2)c(Cl)c1 | ? | -21 | ? | -29 | 35µM* | 5%
CCOC(=O)CSc1n[nH]c(-c2ccco2)n1 | ? | 3 | 17% | 1 | 11% | -7%
O=C(Nc1ccc2nc(-c3ccco3)c(-c3ccco3)nc2c1)N1CCN(c2ccccn2)CC1 | ? | 15 | 25µM* | ? | ? | 0%
COCCCNC(=O)CCCn1c(=O)c2cccn2c2cccnc21 | -18% | · | -1% | · | -9% | 3%
Cc1ccc(NC(=O)C(Cc2ccccc2)NS(=O)(=O)c2ccc3c(c2)c(=O)n(C)c(=O)n3C)cc1 (stereo not drawn) | -12% | · | -1% | · | ? | 3%
OCCN(CC#CC(O)(c1ccccc1)c1cccc(F)c1)CCO (stereo not drawn) | ? | 9 | -5% | 13 | 79µM* | 2%
Cc1nc(Nc2nc3ccccc3o2)nc2c1CCC2 | 10µM* | -3 | 6% | 6 | · | 2%
Cc1ccn2cc(-c3cccc(S(=O)(=O)N4CCCC4)c3)nc2c1 | -19% | -13 | 24% | -16 | -22%[57.1 µM] | 2%
CCc1nn(CC(=O)N2CCC(C)CC2)c(=O)c2cc3occc3n12 | -7% | · | 46% | · | -2% | 3%
CN(C)c1ccc(-c2nc3ccccn3c2/N=C/c2ccc(Br)cc2)cc1 | 45µM* | -21 | ? | -9 | 11µM* | -3%
CCC1=NN2C(=N)/C(=C\c3ccc(OCCOc4ccccc4OC)cc3)C(=O)N=C2S1 | -7% | -1 | 16% | -8 | -33% | ·
CCN(CC)CCNS(=O)(=O)c1ccc2[nH]cc(C(=O)O)c(=O)c2c1 | 56µM* | -24 | -13% | -7 | ? | ·
CN(C)S(=O)(=O)N(CC(=O)N(Cc1ccccc1)Cc1ccccc1)c1ccccc1 | ? | 5 | 8% | -1 | 56µM* | -7%
Cn1c(C(C#N)C(=O)c2sc3ccccc3c2Cl)nc2ccccc21 (stereo not drawn) | -25% | 0 | 33% | -29 | 8% | 11%
COc1ccc(OCC(=O)N2CCc3c([nH]c4ccccc34)C2c2ccccn2)cc1 (stereo not drawn) | 56µM* | · | -13% | 3 | ? | 0%
COc1cc(NCCCCCCCN)c2ncccc2c1 | ? | ? | -25% | -13 | ? | 2%
CCOc1ncccc1C(=O)OCC(=O)c1ccc(F)cc1 | 20µM* | 0 | 8% | 4 | 11% | 5%
CCOC(=O)c1cc(-c2ccc(F)cc2)n(CCC(=O)Nc2ccccc2OC)c1C | ? | · | -13% | · | -32% | 8%
S=c1nc(-c2ccccc2Br)[nH][nH]1 | 0.79µM* | 1 | ? | 2 | 12% | 6%
CCC(C)NCCOCCOc1ccc(Cl)c2ccccc12 (stereo not drawn) | -21% | -5 | -1% | -4 | ? | -4%
SMILES | JMJD2A Tudor | CtBP-E1A inh | HP1b chromo inh | Six1-Eya2 blk | BAZ2B block | TDP1 block
COc1ccc(CCNCC(=O)Nc2ccc(C)c(Br)c2)cc1OC | 50µM* | 0 | ? | 4 | ? | ·
Cc1ccc(Nc2nc3ccccc3c3nnc(C)n23)c(C)c1 | -13% | · | 21% | · | -15% | 8%
COC(=O)[C@]1(C)N[C@H](CN(C)C(C)=O)[C@@H]2C(=O)N(C)C(=O)[C@@H]21 | -22% | 10 | 17% | 3 | · | 0%
Cc1cc2c(s1)c1cnn(Cc3ccc(C(C)(C)C)cc3)c(=O)c1n2C | -8% | · | · | · | · | ·
O=c1[nH]cnc2c1sc(=S)n2-c1ccccc1 | 89µM* | 4 | -36% | 0 | 6% | -3%
CCc1ccc(-n2c(SCc3cccc(F)c3)nc3[nH]ncc3c2=O)cc1 | -29% | · | 26% | · | -10% | 9%
Cc1cccc(C)c1OCCCn1ccnc1 | 25µM* | · | ? | -1 | ? | ·
O=[N+]([O-])c1ccc(C2=NN(c3ccccc3)C(c3ccco3)C2)cc1 (stereo not drawn) | ? | 3 | ? | 0 | -33% | ·
O=C(CC(c1ccccc1)c1ccccc1)Nc1ccc(Cl)cn1 | 6% | 13 | 47% | 16 | -2% | -6%
Cn1nnnc1SCC1=C(C(=O)O)N2C(=O)C(NC(=O)Cn3nc(C(F)F)cc3C3CC3)C2SC1 (stereo not drawn) | -18% | 3 | 25% | -9 | 71µM* | ·
COc1ccccc1OCCCCNCCO | -17% | 0 | 31% | 0 | 1% | -5%
CCCOc1ccc(-c2nonc2NC(=O)c2oc3ccc(C)cc3c2C)cc1OCCC | 4% | · | 46% | · | 3% | -4%
COc1cc(Br)cc(CN2CCN(C/C=C/c3ccccc3)CC2)c1O | ? | -3 | 8% | -29 | 40µM* | 12%
COc1ccccc1-c1nc2ccccc2nc1-c1ccccc1OC | -6% | 7 | 21% | -3 | 3% | 0%
CN(C)c1ccc(/C=C/c2ccc3ccccc3[n+]2C)cc1 | 79µM* | 10 | ? | -1 | 45µM* | 3%
COc1ccc(-c2ccc(-c3nc4ccc(C)cn4c3NC3CCCCC3)cc2OC)cc1 | 40µM* | 0 | -16% | -15 | 45µM* | 1%
Nc1nc(C(=O)N2CCOCC2)nn1S(=O)(=O)c1ccc(Cl)cc1 | 14µM* | -1 | 18% | 3 | -7% | 2%
O=C(O)C1Cc2[nH]cnc2C(c2ccccc2O)N1 (stereo not drawn) | 89µM* | ? | 18% | ? | 0% | 0%
COc1ccc(S(=O)(=O)N2CCCOC2CNC(=O)C(=O)NCCCn2ccnc2)cc1 (stereo not drawn) | -12% | 3 | 20% | 8 | 79µM* | 0%
